The test system of assay [1] is Sodium/Iodide Symporter (NIS), SLC5A5 (gene 6528). As to the kind of experiment: CPHEA_Stoker_NIS_Inhibition_RAIU: CPHEA's Radioactive Iodide Uptake (RAIU) Assay for Sodium/Iodide Symporter (NIS) Inhibition, Stoker and Laws Labs (AID 2283841). Summed up: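 Iodide uptake through human NIS is measured in an engineered HEK293T line. Cells take up 125I (329pM final) for 2 hours at room temperature alongside chemicals at 0.001–100uM. Retained radioactivity is counted, and the signal is expressed against DMSO controls.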

Assay [2] in a line: CPHEA_Stoker_NIS_Cytotoxicity: Cytotoxicity Assessment for CPHEA's Radioactive Iodide Uptake (RAIU) Assay for Sodium/Iodide Symporter (NIS) Inhibition, Stoker and Laws Labs (AID 2283897).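 On AC50: active means loss of ATP signal versus DMSO meaning cytotoxicity.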 Summed up:
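ATP luminescence (Cell Titer Glo) measured viability, with loss of signal normalized to DMSO controls. Cells: hNIS-HEK293T-EPA, seeded 40 hours prior. Dosing: 0.001–100uM, 2 hours, room temperature, uptake buffer pH 7.4.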

For assay [3], the target named is PGR (gene 5241) (UniProt P06401). As to the kind of experiment: TOX21_PR_BLA_Followup_Antagonist_ratio: Tox21 HEK293 Progesterone Receptor (PR) Antagonism Beta-lactamase Follow-Up Assay, Ratio (AID 2283934). Summed up: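 Read-out: blue/green beta-lactamase FRET ratio (cleaved ch2 over uncleaved ch1), fitted relative to DMSO baseline. Cells: PR-UAS-bla HEK293T, GAL4-UAS reporter, stimulated with 1 nM R5020 final; 16 hr compound exposure, 37C.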
PGR (gene 5241), sequence (P06401 whole entry, looked up, the tested form may be a part): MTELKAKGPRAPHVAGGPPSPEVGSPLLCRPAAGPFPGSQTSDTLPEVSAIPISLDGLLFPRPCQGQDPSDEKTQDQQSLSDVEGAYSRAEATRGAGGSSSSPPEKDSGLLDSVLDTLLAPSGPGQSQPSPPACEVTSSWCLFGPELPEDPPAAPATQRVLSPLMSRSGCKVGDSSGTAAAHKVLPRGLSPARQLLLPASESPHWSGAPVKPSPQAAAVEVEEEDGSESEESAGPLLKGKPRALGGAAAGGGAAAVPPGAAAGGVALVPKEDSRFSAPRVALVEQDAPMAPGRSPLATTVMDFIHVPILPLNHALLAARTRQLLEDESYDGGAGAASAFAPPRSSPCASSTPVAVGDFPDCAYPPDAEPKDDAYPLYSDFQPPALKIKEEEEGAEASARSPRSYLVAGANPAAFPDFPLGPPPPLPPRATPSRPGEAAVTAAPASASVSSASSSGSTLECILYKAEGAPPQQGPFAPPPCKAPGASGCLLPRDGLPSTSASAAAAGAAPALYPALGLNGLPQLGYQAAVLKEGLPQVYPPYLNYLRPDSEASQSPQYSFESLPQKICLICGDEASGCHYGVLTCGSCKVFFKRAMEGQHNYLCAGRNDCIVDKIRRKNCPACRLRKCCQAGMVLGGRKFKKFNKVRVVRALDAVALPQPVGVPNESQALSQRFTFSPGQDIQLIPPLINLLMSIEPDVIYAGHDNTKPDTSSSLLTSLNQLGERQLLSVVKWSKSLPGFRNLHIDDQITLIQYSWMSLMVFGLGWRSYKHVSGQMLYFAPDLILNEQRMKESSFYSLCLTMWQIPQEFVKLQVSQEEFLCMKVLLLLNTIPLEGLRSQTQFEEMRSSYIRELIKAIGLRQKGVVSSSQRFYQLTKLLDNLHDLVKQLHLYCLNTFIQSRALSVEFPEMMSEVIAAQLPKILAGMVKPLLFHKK

The nature of assay [4]: TOX21_PR_BLA_Followup_Agonist_viability: Viability Assessment in the Tox21 HEK293 Progesterone Receptor (PR) Agonism Beta-lactamase Follow-Up Assay (AID 2283935).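 Further: signal loss means lower viability so actives are cytotoxic.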 Summed up:
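Luminescent ATP quantitation (CellTiter-Glo, 30 min, room temperature) in the same wells as the beta-lactamase read, on PR-UAS-bla HEK293T cells exposed to compound for 16 hr at 37C in 2% charcoal-stripped serum.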

Assay [5] in a line: TOX21_PR_BLA_Followup_Antagonist_viability: Viability Assessment in the Tox21 HEK293 Progesterone Receptor (PR) Antagonism Beta-lactamase Follow-Up Assay (AID 2283936).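 Further: cells exposed to compound with R5020 agonist for 16 h; hits lower the luminescence signal meaning cytotoxicity.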 An outline of the steps:
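PR-UAS-bla HEK293T cells in medium with 2% charcoal-stripped FBS were treated with compounds plus R5020 for 16 hr at 37C. After the beta-lactamase read, CellTiter-Glo was added to the same wells and luminescence read after 30 min at room temperature.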

Assay [6] has as its target PGR (gene 5241) (UniProt P06401). As to the kind of experiment: TOX21_PR_LUC_Followup_Antagonist: Tox21 HEK293 Progesterone Receptor (PR) Antagonism Luciferase Follow-Up Assay (AID 2283938).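 Further: curve fitted upward as signal gain over DMSO baseline despite antagonist label.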 An outline of the steps:
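Cells are grown 5 days in charcoal-stripped-FBS assay medium, plated, left 5 h, then dosed with compound and incubated 16 h. ONE-Glo reagent is added and luminescence read after 30 min.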

Structures are written as SMILES. Inconclusive results are not listed. Calls of active or inactive are those of the source. How the source made its calls: active means hit-call score of the fitted dose curve at least 0.9, where 1 is the maximum; inconclusive means response in the unintended direction; inactive means score below 0.9.

As usually defined, the AC50 is the midpoint of the concentration-response curve, whichever way the signal moves.

As to `CO[Si](OC)(OC)c1ccccc1`, the result in assay [1] and in assay [2] was inactive.
For `COc1ccc(C(Cl)=C(c2ccc(OC)cc2)c2ccc(OC)cc2)cc1`, the AC50 with PGR (gene 5241) [3] is 8.27 µM (active); with PGR (gene 5241) [6], 8.88 µM (active). The outcome in assay [4] and in assay [5] was inactive.
Turning to `Oc1ccc(Cl)cc1Cc1cc(Cl)ccc1O`, the AC50 was 9.92 µM (active) in assay [1] and 50 µM (active) in assay [2].
On to `CN(C)c1ccc(C(=N)c2ccc(N(C)C)cc2)cc1`, for which the AC50 in assay [1] is 19.8 µM (active). Also, the result in assay [2] was inactive.
As for `CC/C=C\C/C=C\C/C=C\CCCCCCCC(=O)O`, the outcome in assay [1] and in assay [2] was inactive.
In the case of `C[C@]12C=CC(=O)C=C1CC[C@@H]1[C@@H]2[C@@H](O)C[C@@]2(C)[C@H]1CC[C@]2(O)C(=O)CO`, the outcome (in the assay with PGR (gene 5241) [3]; in assay [4]; in assay [5]) was inactive.
On to `CCC(=O)Oc1ccc(/C(CC)=C(\CC)c2ccc(OC(=O)CC)cc2)cc1`, for which the AC50 was 9.26 µM (active) in the assay with PGR (gene 5241) [3] and 16.5 µM (active) in the assay with PGR (gene 5241) [6]. The call in assay [4] and in assay [5] was inactive.
`Cc1ccc(C(C)c2ccc(C)c(C)c2)cc1C`: the result (with PGR (gene 5241) [3]; in assay [4]; in assay [5]; with PGR (gene 5241) [6]) was inactive.
As to `C#CC1(O)CC[C@H]2[C@@H]3CCC4=CCCC[C@@H]4[C@H]3CC[C@@]21C` (some centres undefined), the outcome (with PGR (gene 5241) [3]; in assay [4]; in assay [5]) was inactive. The AC50 with PGR (gene 5241) [6] was 23.9 µM (active).
For the molecule `C1CN(SSN2CCOCC2)CCO1`, in assay [2], the outcome was inactive.
As to `CC(=O)[C@H]1[C@H](C#N)C[C@H]2[C@@H]3CC=C4C[C@@H](O)CC[C@]4(C)[C@H]3CC[C@@]21C`, the AC50 in the assay with PGR (gene 5241) [3] is 19.2 µM (active). Further, the outcome (in assay [4]; in assay [5]; in the assay with PGR (gene 5241) [6]) was inactive.
For `O=c1cc(-c2ccccc2)oc2ccccc12`, the result in assay [1] and in assay [2] was inactive.
Consider `CCCCCCCCCCOS(=O)(=O)O`, for which the AC50 in assay [1] is 8.08 µM (active). Further, the result in assay [2] was inactive.
For `Nc1ccc(-c2ccc(F)cc2)cc1`, the AC50 in the assay with PGR (gene 5241) [3] was 24.6 µM (active). For the same molecule, the molecule was called inactive (in assay [4]; in assay [5]; with PGR (gene 5241) [6]).
On to `O=C(C=Cc1ccccc1)OCc1ccccc1`, for which the result in assay [1] and in assay [2] was inactive.
Regarding `NC(CO)(CO)CO`, the result in assay [1] and in assay [2] was inactive.
